This passage reports growth results from PubChem BioAssay (NCI).

Structures are written as SMILES. This is part of a sample that, as a whole, favours compounds with a hit. Of some 83,000 tested, about 20% had one in any assay.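 Note: values are percent growth. 100 is the growth of untreated cells, values between 100 and 0 indicate rising inhibition; between -100 and 0 indicates cell death.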 Values without a mark were called inactive. Activity calls are given as the source filed them. Rule for the calls: active = growth percent below 10; inactive = the rest.

Assay in all cases: NCI-60 one-dose screen, 48 h (100 = growth as untreated, 0 = no growth, -100 = all killed)
Common to all, as to settings: 10 µM unless noted

For assay [1], the system named is DU-145 prostate.
In assay [2] the test system is K-562 leukemia.
Assay [3] deals with MALME-3M melanoma.
In assay [4] the test system is MDA-MB-231 breast.
For assay [5], the system named is RXF 393 renal.
Assay [6] has as its system SF-268 CNS.
Assay [7] has as its system SF-295 CNS.
Assay [8] has as its system SF-539 CNS.
In assay [9] the test system is UACC-257 melanoma.
For assay [10], the system named is M14 melanoma.
The test system of assay [11] is HCT-15 colon.
Assay [12] concerns HT29 colon.
The subject of assay [13] is SNB-75 CNS.
Assay [14] has as its system SNB-19 CNS.
For assay [15], the system named is U251 CNS.
Assay [16] has as its system PC-3 prostate.
The subject of assay [17] is UACC-62 melanoma.
Assay [18] concerns LOX IMVI melanoma.
The test system of assay [19] is SK-MEL-28 melanoma.
For assay [20], the system named is SK-MEL-5 melanoma.

`Oc1c(CN2CCCC2)cc(COCc2ccc(Br)cc2)c2cccnc12`: the growth in [1] was 22.7%; in [2], 8.51% (active); in assay [3] it was -3.92% (active); in assay [4], 5.06% (active); in [5], 20%; in assay [6] it was 10.8%. The growth is 13% in assay [7]; -23.5% (active) in assay [8]; -29.5% (active) in assay [9]; -3.51% (active) in assay [10]; -39.6% (active) in assay [11]; 55% in assay [12]. Also, the growth in assay [13] was 24.5%; in assay [14], 23.2%; in assay [15] it was -7.1% (active); in [16] it was 14.4%; in [17], -22.4% (active); in assay [18], -14.1% (active). In addition, in assay [19], the growth was 24.2%.
As to `N#C/C(=C/C=C/c1cccc(Cl)c1)S(=O)c1ccccc1` (stereo not drawn), the growth was -92.6% (active) in assay [1]; 2.14% (active) in [2]; -41.5% (active) in assay [3]; -57.6% (active) in [4]; -87.6% (active) in [5]; -59.2% (active) in assay [6]. Moreover, the growth is -28.9% (active) in assay [7]; -50.3% (active) in [8]; -46.8% (active) in assay [9]; -52.6% (active) in assay [10]; -69.4% (active) in [11]; -35.9% (active) in assay [12]. The growth in assay [13] is -28% (active); in assay [14] it was -53% (active); in assay [15] it was -89.6% (active); in assay [16], -55.5% (active); in assay [17], -74.2% (active); in assay [18], -85.3% (active). For the same compound, the growth in assay [19] is -61.1% (active).
With `c1c[nH]c(CNC2CCCCC2)c1`, the growth in assay [1] is 106%; in assay [2], 103%; in assay [3], 106%; in [4] it was 129%; in assay [5], 119%; in assay [6], 101%. For the same compound, the growth was 105% in assay [7]; 114% in assay [8]; 119% in [9]; 104% in [10]; 104% in assay [11]; 105% in assay [12]. Moreover, the growth in [13] is 108%; in assay [14] it was 119%; in assay [15] it was 102%; in [16] it was 81.6%; in [17], 110%; in assay [18], 89.7%. Also, the growth in [19] is 120%.
As for `COc1ccc(/C=N/C2=C(C#N)C(c3ccc(OC)cc3)c3ccc4ccccc4c3O2)cc1` (stereo not drawn), the growth was 97.7% in assay [1]; 23.4% in assay [2]; 74.2% in assay [3]; 53.5% in assay [4]; 84.8% in assay [5]; 77.2% in assay [6]. Besides, the growth in [7] is 88.6%; in [8], 79.5%; in assay [9], 92.1%; in assay [10], 69.7%; in [11] it was 44.3%; in [12] it was 123%. Besides, the growth is 45.5% in assay [13]; 80% in [14]; 84.5% in assay [15]; 70% in assay [16]; 57.8% in assay [17]; 72.6% in assay [18]. The growth in assay [19] was 79.7%.
Turning to `COc1ccc(-c2[nH]c(=S)n(C(CC3(C)NCC(=O)N3n3c(-c4ccccc4)cc(C)nc3=S)c3ccc(OC)cc3)c(=O)c2Br)cc1` (stereo not drawn), the growth was 66.6% in assay [1]; 14.8% in assay [2]; 90.2% in assay [3]; 79.9% in [4]; 65.5% in [5]; 75.6% in assay [6]. Moreover, the growth in [7] is 61.9%; in assay [8], 58.4%; in assay [9], 88.9%; in assay [10], 70.9%; in [11], 39.9%; in assay [12], 40.6%. Further, the growth in assay [13] was 3.88% (active); in assay [14], 55.6%; in [15], 55.8%; in assay [16] it was 66%; in assay [20], 79.5%; in [17], 50.6%. Further, in assay [19], the growth was 83.6%.
For the compound `Cc1ccc(S(=O)(=O)n2cc(CNc3ccc(N4CCOCC4=O)cc3)c3ccccc32)cc1`, the growth is 67.6% in assay [1]; 82.4% in assay [2]; 62.9% in assay [3]; 87.8% in assay [4]; -8.02% (active) in assay [5]; 89.4% in assay [6]. Also, the growth was 88.7% in [7]; 96.8% in assay [8]; 86.6% in [9]; 93.3% in [10]; 74.7% in assay [11]; 89.1% in assay [12]. The growth is 73.4% in assay [13]; 97.7% in [14]; 95.1% in [15]; 89.6% in [16]; 93% in assay [20]; 78.2% in assay [17]. In [19], the growth is 101%.
In the case of `COc1ccc(-c2nc(SCCC(C)C)nc(N/N=C\c3cccc(Cl)c3)c2C#N)cc1`, the growth in assay [1] was 85.4%; in assay [2], 79.7%; in assay [3], 111%; in [4], 53%; in [5], 87.5%; in [6], 71.1%. Besides, the growth in [7] was 55%; in assay [8] it was 84.3%; in [9], 87.3%; in assay [10], 101%; in assay [11], 82.2%; in assay [12], 83.2%. The growth in assay [13] is 4.61% (active); in [14], 76.2%; in [15] it was 29.1%; in [16] it was 83.7%; in [17], 89.6%; in [18], 70.9%. Further, the growth in assay [19] is 112%.
